This is an account of results in PubChem BioAssay (NCI).

The panel holds about 79,000 compounds, 15% with a hit somewhere; the sample as a whole holds those more often. Unmarked numbers belong to inactive results. Activity calls are given as the source filed them. Rule as the data show it: active = growth inhibition above about 70%; inactive = the rest.

The first assay can be described thus: NCI Yeast Anticancer Drug Screen. Data for the sgs1 mgt1 strain (AID 161).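 Also: 0% = growth of cultures given vehicle only.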 To be noted: S. cerevisiae sgs1 mgt1 strain, at 50.0 µM, hits give high values. An outline of the steps: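 Read-out: growth inhibition vs vehicle controls. Cells: mutant yeast strain deficient in DNA damage repair.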
In the case of `Cc1cn(C)c2c1-c1c(cnn1-c1ccccc1)CC2`, the growth inhibition is 44%.
On the same count and under the same terms, under `C[n+]1nc2ccccc2c(=Nc2ccccc2[N+](=O)[O-])[n-]1` stands 22.7%.
On the same count and under the same terms, with `O=S(=O)(c1ccccc1)N1CCCCC1` the figure was 3.45%; with `CCN(CC)Cc1cc(Nc2nc(/C=C/c3ccccc3)nc3ccccc23)ccc1O`, -3.25%; with `S=C1N=C2c3ccccc3C2C(=S)S1` (stereo not given), 0%.
The same measure, in the same setting: under `O=Cc1c2cnc(c1O)CSCCCCSC2` stands -10.8%.
`NC(=O)c1csc(NC2OC(CO)C(O)C(O)C2O)n1` (stereo not given): the growth inhibition is 0.05%.
`O=[N+]([O-])c1ccc(N=Nc2c(O)[nH]c3ccc(Br)cc23)c([N+](=O)[O-])c1`: the growth inhibition was 2.15%.
The same measure, in the same setting: under `CCN(CC)Cc1cc(N)cc(N=Nc2ccc3c(c2)c2ccccc2n3CC)c1O` stands 12.4%; under `O=C(Nc1cccnc1)c1ccc([N+](=O)[O-])s1`, 29.3%; under `CC1=NN(c2nc(N)nc(CCl)n2)CC1`, 8.15%.
For the molecule `Clc1cc(Cl)c2ccc3c(Cl)cc(Cl)c4ccc1c2c43`, the growth inhibition was -10.8%.
As to `CC(C)CCCC(C)C1CCC2C(CC(=O)O)C(C3(C)CCC(O)CC3=O)CCC2(C)C1` (stereo not given), the growth inhibition was 25.9%.
In the case of `[Cl][Pt+2][Cl].[NH-]c1ccccc1F.[NH-]c1ccccc1F`, the growth inhibition was -14.8%.
Still for that read-out and setting: with `COc1cc([N+](=O)[O-])ccc1NC(=O)C(Br)C(Br)C(=O)O` (stereo not given) the figure was -12.5%; with `Cc1cccc(C=NC23CC4CC(CC(C4)C2)C3)c1`, -40.5%.
On the same count and under the same terms, under `CC[P+](C)(Cc1ccccc1)c1ccccc1` (stereo not given) stands 22.1%; under `CC(C)N=C(c1ccccc1)N(O)c1ccccc1`, -0.75%.
The same measure, in the same setting: under `Cc1cccc(N=Nc2c(C)nc(N)nc2C)c1C` stands 2.1%; under `COc1ccc(NC(=O)N2CC3CCN2CC3)cc1`, -12.2%; under `Cn1c(=O)c2c(nc(OCC[N+](C)(C)C)n2C)n(C)c1=O`, -0.25%.
As for `CCCNC(=O)c1cccc2c1-c1ccccc1C2=O`, the growth inhibition was -2.65%.
Take `CN(C)CCC1(C2=CCCC2)CC/C(=C\c2ccc3c(c2)OCO3)C1=O` (stereo not given): the growth inhibition was -22.2%.
Still for that read-out and setting: under `C/C(CCc1cnc2ccccc2c1)=N/NC(N)=O` stands 85.7% (active).
`C=C[C@@]1(C)CC2CC[C@]3(C)C(C)=CC(=O)CC3[C@]2(C)CC1O` (stereo not given in full): the growth inhibition was 22.7%.
Same read-out and setting: under `Cc1cc2c(c3oc(C4(C)OC4C4OC4C)cc(=O)c13)C(=O)c1c(O)c(C3CC(C)(N(C)C)C(O)C(C)O3)cc(C3CC(N(C)C)C(O)C(C)O3)c1C2=O` (stereo not given) stands 90.7% (active); under `Cc1nc(NS(=O)(=O)c2ccc(N)cc2)nc(C)c1Br`, 4.1%.
Same read-out and setting: with `N#C/C(=C\c1ccc2c(c1)OCO2)C(=O)N/N=C/c1ccc2c(c1)OCO2` the figure was 5.4%; with `Fc1ccc(NC(=S)Nc2ccccn2)cc1`, -4.25%.
The same measure, in the same setting: with `OCC(O)C(O)C(O)CN=Cc1ccccc1O` (stereo not given) the figure was 10.4%.
Regarding `Clc1ccc(/C=C2\c3ccccc3-c3nc4ccccc4nc32)cc1`, the growth inhibition was -8.65%.
Same read-out and setting: with `CN1C(=O)N/C(=C\c2ccc(S(=O)(=O)N/N=C\C(O)C(O)C(O)CO)cc2)C1=O` (stereo not given) the figure was -22.9%.
Take `O=C(O)Cc1ccc(-c2ccccc2)cc1`: the growth inhibition is 21.2%.
On the same count and under the same terms, with `CCOC(=O)C1C(C)=CC(=O)CC1C` (stereo not given) the figure was 21.9%.
The same measure, in the same setting: under `N#Cc1c(-c2ccccc2)cc(-c2cccs2)c(C#N)c1N` stands 7.85%.
The same measure, in the same setting: under `CCc1ccc2[nH]nc(CCC(=O)O)c(=O)c2c1` stands -13.2%; under `CCN(CC)C(=S)SCCC(N)=O`, -2.8%; under `CCCCNC(=S)SSSSC(=S)NCCCC`, -6.05%.
Take `CC1=NN(C(=O)CC(=O)Nc2ccccc2C)C(=O)C1N=Nc1ccc(S(=O)(=O)c2ccc(N=NC3C(=O)N(C(=O)CC(=O)Nc4ccccc4C)N=C3C)cc2)cc1` (stereo not given): the growth inhibition is -2.25%.
Regarding `Cc1ccc(-n2cc(-c3ccc(Cl)cc3)c3c2N=CN2NC(c4ccco4)=NC32)cc1` (stereo not given), the growth inhibition is -13.6%.

A short description of the next assay: NCI Yeast Anticancer Drug Screen. Data for the cln2 rad14 strain (AID 165).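 Also: 0% = growth equal to vehicle treated cultures.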 To be noted: S. cerevisiae cln2 rad14 strain, at 50.0 µM, hits give high values. An outline of the steps:
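Growth of compound-exposed yeast (cln2 rad14 genotype) measured and expressed as inhibition relative to vehicle.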
On to `Cc1cn(C)c2c1-c1c(cnn1-c1ccccc1)CC2`, for which the growth inhibition was -2.4%.
Still for that read-out and setting: with `C[n+]1nc2ccccc2c(=Nc2ccccc2[N+](=O)[O-])[n-]1` the figure was 14.1%.
Still for that read-out and setting: with `O=S(=O)(c1ccccc1)N1CCCCC1` the figure was -33%; with `CCN(CC)Cc1cc(Nc2nc(/C=C/c3ccccc3)nc3ccccc23)ccc1O`, 13.9%; with `S=C1N=C2c3ccccc3C2C(=S)S1` (stereo not given), -24.9%.
`O=Cc1c2cnc(c1O)CSCCCCSC2`: the growth inhibition is -45.2%.
Same read-out and setting: with `NC(=O)c1csc(NC2OC(CO)C(O)C(O)C2O)n1` (stereo not given) the figure was 14.8%.
Same read-out and setting: with `O=[N+]([O-])c1ccc(N=Nc2c(O)[nH]c3ccc(Br)cc23)c([N+](=O)[O-])c1` the figure was -23.1%; with `CCN(CC)Cc1cc(N)cc(N=Nc2ccc3c(c2)c2ccccc2n3CC)c1O`, 27.7%; with `O=C(Nc1cccnc1)c1ccc([N+](=O)[O-])s1`, 9.25%.
Same read-out and setting: with `CC1=NN(c2nc(N)nc(CCl)n2)CC1` the figure was 21.9%; with `Clc1cc(Cl)c2ccc3c(Cl)cc(Cl)c4ccc1c2c43`, 7.3%.
For `CC(C)CCCC(C)C1CCC2C(CC(=O)O)C(C3(C)CCC(O)CC3=O)CCC2(C)C1` (stereo not given), the growth inhibition is 8.35%.
The same measure, in the same setting: with `[Cl][Pt+2][Cl].[NH-]c1ccccc1F.[NH-]c1ccccc1F` the figure was 15.8%.
Consider `COc1cc([N+](=O)[O-])ccc1NC(=O)C(Br)C(Br)C(=O)O` (stereo not given), for which the growth inhibition was -28.1%.
Take `Cc1cccc(C=NC23CC4CC(CC(C4)C2)C3)c1`: the growth inhibition was -30.7%.
Regarding `CC[P+](C)(Cc1ccccc1)c1ccccc1` (stereo not given), the growth inhibition was -3.25%.
As for `CC(C)N=C(c1ccccc1)N(O)c1ccccc1`, the growth inhibition was -10.3%.
Same read-out and setting: under `Cc1cccc(N=Nc2c(C)nc(N)nc2C)c1C` stands -37.6%.
The same measure, in the same setting: with `COc1ccc(NC(=O)N2CC3CCN2CC3)cc1` the figure was -21.9%.
`Cn1c(=O)c2c(nc(OCC[N+](C)(C)C)n2C)n(C)c1=O`: the growth inhibition is 33.4%.
The same measure, in the same setting: with `CCCNC(=O)c1cccc2c1-c1ccccc1C2=O` the figure was -1.7%; with `CN(C)CCC1(C2=CCCC2)CC/C(=C\c2ccc3c(c2)OCO3)C1=O` (stereo not given), 16.4%; with `C/C(CCc1cnc2ccccc2c1)=N/NC(N)=O`, 37.8%.
Regarding `C=C[C@@]1(C)CC2CC[C@]3(C)C(C)=CC(=O)CC3[C@]2(C)CC1O` (stereo not given in full), the growth inhibition is -20.3%.
On the same count and under the same terms, under `Cc1cc2c(c3oc(C4(C)OC4C4OC4C)cc(=O)c13)C(=O)c1c(O)c(C3CC(C)(N(C)C)C(O)C(C)O3)cc(C3CC(N(C)C)C(O)C(C)O3)c1C2=O` (stereo not given) stands 88.8% (active); under `Cc1nc(NS(=O)(=O)c2ccc(N)cc2)nc(C)c1Br`, -52%.
Same read-out and setting: under `N#C/C(=C\c1ccc2c(c1)OCO2)C(=O)N/N=C/c1ccc2c(c1)OCO2` stands -13.7%.
Still for that read-out and setting: with `Fc1ccc(NC(=S)Nc2ccccn2)cc1` the figure was -59.5%; with `OCC(O)C(O)C(O)CN=Cc1ccccc1O` (stereo not given), -7.8%.
Turning to `Clc1ccc(/C=C2\c3ccccc3-c3nc4ccccc4nc32)cc1`, the growth inhibition is -13.4%.
The same measure, in the same setting: with `CN1C(=O)N/C(=C\c2ccc(S(=O)(=O)N/N=C\C(O)C(O)C(O)CO)cc2)C1=O` (stereo not given) the figure was 4.15%; with `O=C(O)Cc1ccc(-c2ccccc2)cc1`, 6.45%.
Turning to `CCOC(=O)C1C(C)=CC(=O)CC1C` (stereo not given), the growth inhibition was -4.8%.
Still for that read-out and setting: under `N#Cc1c(-c2ccccc2)cc(-c2cccs2)c(C#N)c1N` stands -35.3%; under `CCc1ccc2[nH]nc(CCC(=O)O)c(=O)c2c1`, -12.4%; under `CCN(CC)C(=S)SCCC(N)=O`, 9.15%.
Same read-out and setting: with `CCCCNC(=S)SSSSC(=S)NCCCC` the figure was -53.5%.
The same measure, in the same setting: under `CC1=NN(C(=O)CC(=O)Nc2ccccc2C)C(=O)C1N=Nc1ccc(S(=O)(=O)c2ccc(N=NC3C(=O)N(C(=O)CC(=O)Nc4ccccc4C)N=C3C)cc2)cc1` (stereo not given) stands 2.45%.
Turning to `Cc1ccc(-n2cc(-c3ccc(Cl)cc3)c3c2N=CN2NC(c4ccco4)=NC32)cc1` (stereo not given), the growth inhibition is -12.4%.
